# Test results taken from the supplement of paper PMC6555819.
# Assays:
# Assay in all cases: PBM binding z-score (relative to random genomic background probes); higher = stronger binding; sequences stand for … in GC…GCGATTGACAGCGTAGAATGAAGG
# [1] = system: FXR:RXRa (NR concentration 270 nM, RXRa partner concentration 90 nM)
# Procedure, shortened: (§1)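 Ligand-free nuclear receptor dimers were applied to custom Agilent 4×180K protein-binding microarrays whose double-stranded probes carried direct-repeat seeds, single-nucleotide variants, half-site ablations and random human genomic background sequences in 34-nt variable regions. Incubation lasted 1 h. Binding z-scores were computed against the random background probes from regression-normalized fluorescence.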
# [2] = system: LXRa:RXRa (NR concentration 270 nM, RXRa partner concentration 90 nM)
# Procedure, shortened: as §1
# [3] = system: LXRa homodimer (NR concentration 270 nM)
# Procedure, shortened: as §1
# [4] = system: LXRb:RXRa (NR concentration 270 nM, RXRa partner concentration 90 nM)
# Procedure, shortened: as §1
# [5] = system: LXRb homodimer (NR concentration 270 nM)
# Procedure, shortened: as §1
# [6] = system: PPARa:RXRa (NR concentration 270 nM, RXRa partner concentration 90 nM)
# Procedure, shortened: as §1
# [7] = system: PPARg:RXRa (NR concentration 180 nM, RXRa partner concentration 90 nM)
# Procedure, shortened: as §1
# [8] = system: PPARg:RXRa 270nM:90nM, anti-RXR (NR concentration 270 nM, RXRa partner concentration 90 nM)
# Procedure, shortened: as §1
# [9] = system: PPARg:RXRa 30nM:10nM, anti-RXR (NR concentration 30 nM, RXRa partner concentration 10 nM)
# Procedure, shortened: as §1
# [10] = system: PPARg:RXRa 90nM:30nM, anti-RXR (NR concentration 90 nM, RXRa partner concentration 30 nM)
# Procedure, shortened: as §1
# [11] = system: PPARg:RXRa DBDmut IVT, anti-RXR (DBD mutation: RXRa K156A/R161A, NR concentration 270 nM, RXRa partner concentration 90 nM)
# Procedure, shortened: as §1
# [12] = system: PPARg:RXRa IVT, anti-PPARg (NR concentration 270 nM, RXRa partner concentration 90 nM)
# Procedure, shortened: as §1
# [13] = system: PPARg DBDmut:RXRa IVT, anti-PPARg (DBD mutation: PPARg1 K132A/R137A, NR concentration 270 nM, RXRa partner concentration 90 nM)
# Procedure, shortened: as §1
# [14] = system: PPARg DBDmut IVT, anti-PPARg (DBD mutation: PPARg1 K132A/R137A, NR concentration 270 nM)
# Procedure, shortened: as §1
# [15] = system: PPARg homodimer (NR concentration 180 nM)
# Procedure, shortened: as §1
# [16] = system: PXR:RXRa (NR concentration 270 nM, RXRa partner concentration 90 nM)
# Procedure, shortened: as §1
# [17] = system: PXR homodimer (NR concentration 270 nM)
# Procedure, shortened: as §1
# [18] = system: RARa:RXR (NR concentration 270 nM, RXRa partner concentration 90 nM)
# Procedure, shortened: as §1
# [19] = system: RARa homodimer (NR concentration 270 nM)
# Procedure, shortened: as §1
# [20] = system: RARb:RXRa (NR concentration 270 nM, RXRa partner concentration 90 nM)
# Procedure, shortened: as §1
Sequence,PBM binding z-score [1],PBM binding z-score [2],PBM binding z-score [3],PBM binding z-score [4],PBM binding z-score [5],PBM binding z-score [6],PBM binding z-score [7],PBM binding z-score [8],PBM binding z-score [9],PBM binding z-score [10],PBM binding z-score [11],PBM binding z-score [12],PBM binding z-score [13],PBM binding z-score [14],PBM binding z-score [15],PBM binding z-score [16],PBM binding z-score [17],PBM binding z-score [18],PBM binding z-score [19],PBM binding z-score [20]
ATCTCTAGGTAAAGATATTTCAGTGAATGCAAAT,0.207,0.268,0.422,0.346,0.74,0.352,0.976,0.732,0.499,0.83,2.46,1.88,1.53,1.33,0.424,0.367,0.337,0.994,1.26,0.0831
CCGACTGGGGCAAAGGTTACAATACTCAGTACGA,1.77,1.65,0.0321,2.42,-0.618,5.62,12.1,9.57,11.1,11.3,4.99,6.06,0.209,0.0744,1.56,2.63,-0.0818,4.23,0.27,2.55
CCTACTGGTCCAAAAAGGTCATTGATGCCGATAA,3.82,4.66,3.95,4.54,1.21,4.72,1.53,2.98,0.82,2.04,0.397,1.54,0.257,0.0096,3.82,5.11,5.49,4.95,2.48,3.94
GCTGCTAGGTCAGCTTGGTCAGCTAACGGGTACG,1.35,0.704,-0.534,0.334,0.0113,1.22,0.479,0.718,-0.549,-0.0941,3.14,2.46,-1.08,-1.08,0.887,0.168,-0.979,0.718,-0.683,3.29
CGAACTAGGTCAAGGACACTGAATCTCCGCACGC,3.6,2.34,0.392,1.61,-0.129,4.59,7.39,6.12,3.48,5.6,8.19,8.2,2.38,0.508,1.58,1.44,0.0266,1.97,0.291,4.04
GGAACGATGGCAAAGTTGATAGCATCTGTCGACG,-0.553,-0.632,-0.475,-0.708,-0.97,0.994,1.79,3.3,1.16,2.88,-0.422,-0.327,0.0385,-1.16,-0.819,-0.402,-0.23,-0.727,-1.19,-0.325
AGAATAAGGTTACCAAAGATCAGGGAAACGCTTG,1.76,5.91,0.165,2.57,-0.0188,2.93,1.84,2.41,0.732,1.67,2.55,2.26,1.2,1.13,0.8,1.03,0.338,1.61,0.942,2.57
GCGACTGGGGCATCAGCAGCTTACCATAACTTAA,-0.818,-0.694,-0.417,-0.0189,-1.2,0.137,0.465,0.329,-0.116,-0.198,4.14,2.77,-0.78,-0.628,-0.268,-0.462,-0.432,-0.454,-0.449,0.116
CCTGCTAGGCCATGGTCAGCTAATCTACAGTATG,-0.543,-0.565,-0.936,-0.753,-0.769,-0.617,0.069,-0.552,-0.451,-0.579,1.36,0.103,-0.241,-1.56,-0.736,-0.665,-0.705,-0.631,-0.715,0.929
AGAAGGAGGTTATTAAGATCAGGGAATTGCGGTC,1.12,1.36,0.522,1.46,0.654,2.01,1.01,1.31,0.314,0.827,2,1.6,0.512,-0.349,1.37,1.2,1.24,0.985,1.65,1.26
CGTTACGGGTCACTCCAGGTTATAGCATCGGAGT,4.94,7.62,1.6,5.34,-0.0358,4.67,3.44,4.08,1.42,2.69,2.91,3.75,0.311,-0.48,1.14,5.09,0.162,3.59,0.11,3.66
GCTAGCAGGCCATTCGGGTCACTCAATGACGGGC,1.03,0.603,-0.377,0.577,-1.07,1.9,0.695,0.555,-0.392,0.105,1.31,1.58,-0.52,-0.659,0.0772,1.83,1.45,1.71,-0.872,1.96
CCTACTGGGGCAGAAAGGTTACCATACCATCCGG,0.253,0.567,0.201,0.837,-0.839,2.14,2.05,2.74,0.989,2.22,3,4,0.246,-0.987,1.63,0.791,-0.188,1.85,0.396,1.87
ATACCAAGGTGATCGTGAGGGCGTTGATACTAAC,0.788,0.233,-0.00704,0.447,-0.219,0.489,0.369,-0.183,-0.112,-0.238,0.642,0.871,0.129,1.25,0.383,1.29,0.775,0.85,0.505,0.796
ATAATGAGGTTACCAAAGATCAGGGAAACGCTTG,1.8,6.12,0.166,3.15,0.596,3.37,3.17,3,1.2,2.35,4.27,3.93,1.55,1.88,0.591,1.51,0.204,1.93,1.22,2.14
CCTATTAGTTGACCATAAGAGCAACCGAAGCTCG,0.554,0.617,1,0.594,1.16,0.283,0.521,0.101,0.292,-0.0122,0.641,0.0362,0.382,0.759,2.08,0.627,0.992,0.532,2.97,0.667
ATCTCTAGGTAAGACTTAGTTCAGTGAAGAACGC,0.399,0.643,0.399,0.303,0.796,0.394,0.205,0.542,0.399,0.438,1.88,1.57,0.722,0.771,1.4,0.684,0.67,0.614,1.01,0.573
ATCTCTAGGTATAGTTCAGTGAAAGATCGATAGA,0.622,1.11,0.814,0.685,1.21,0.726,0.816,1.55,0.666,1.4,0.435,0.496,1.64,2.13,1.8,0.83,1.11,1.08,1.34,1.15
ACTCGGAGGACAAAGGTCAGTGCTACGCCAGTGA,3.58,3.67,1.45,2.94,0.443,4.64,6.76,6.58,5.31,7.31,0.807,3.58,1.11,-0.05,3.66,3.7,0.26,4.7,1.27,4.5
CCTTCTGGGCCAAGGTCATTGATCAGTCAAAGCA,2.83,2.99,0.639,2.84,-0.27,3.75,3.12,4.15,1.37,3.57,3.79,4.03,-0.283,-0.969,1.45,3.33,1.12,3.11,-0.215,3.39
CCTATTAATTGACCATAAGGGCAACCGAAGCTCG,0.865,0.6,1.66,0.747,0.711,0.737,0.586,0.878,0.302,0.73,0.352,0.562,0.908,0.978,2.66,0.673,1.92,1.11,3.76,1.42
TCTGGTAGGTCAACGATGGTCAGCTAATCTGCTA,4.45,3.6,0.986,2.55,0.479,4.35,4.4,4.54,3.78,4.32,5.2,5.77,1.81,0.722,2.39,2.25,0.21,2.78,0.843,4.16
ACTATTAGTTGACTTAGGGCAATCGATACGACGC,0.199,0.203,0.0491,0.176,0.464,-0.0585,0.814,0.195,0.373,0.365,0.335,0.292,1.13,0.914,0.761,0.304,0.241,0.866,0.707,0.668
ACTTGCGGGTCAACGAGGTTATAGCACGCGTATA,6.24,4.45,0.548,4.2,0.327,5.46,5.47,5.43,2.04,4.42,5.15,4.85,1.36,0.482,2.04,4.86,3.57,5.03,1.02,3.83
CCTACTGGGCCAAAGGTCATTAATTCCAATGCTC,4.33,4.53,3.47,4.65,0.938,6.19,12.5,10.3,12.4,12.4,5.16,6.79,0.543,0.388,4.75,5.26,2.61,5.93,2.26,4.25
GCGACTGGGGCAAAGCAGGTTGCCATAAGGTTGG,-0.377,-0.798,-0.715,-0.849,-1.26,0.461,0.599,1.15,-0.358,0.243,4.34,3.1,-0.486,-0.871,-0.00419,-0.373,-0.521,-0.163,-0.719,0.412
CTTACTGGGCCAAGGTCATTGATCAGTCAAAGCA,3.38,3.5,1.27,3.15,0.239,4.7,6.21,5.67,3.67,5.42,6.43,6.49,1.83,1.71,2.67,3.89,1.48,4.38,0.236,3.38
AGTCAAAGTTCACTGGGTAACGTAAGATTCAGCT,5.3,5.02,3.18,2.98,0.65,4.78,7.5,6.72,3.78,6.4,2.75,4.82,1.38,0.335,2.63,4.4,3.47,3.63,1.43,4.81
